Screening results as filed in PubChem.
This is one part of a sample in which hits are shown more often than they occur.
Dicer processing = blocks human Dicer maturation of pre-miR-21; z-score at 25 µM; 47,000 compounds, 6% hits; cat-ELCCA pre-miR-21 Dicer processing, chemiluminescence; stronger effect = higher value; AID 1347074; Q9UPY3; in the data active = z-score above about 3, passing the limit was not always enough;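 note: plate controls were vehicle for no effect and no enzyme for full effect; higher signal means more uncleaved substrate so more Dicer inhibition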
* hit, by the source's call.

What do the screens show for `O=C(Cn1nnc2sc3c(c2c1=O)CCCC3)Nc1ccccc1Cl`?
Dicer processing: -0.44

What do the screens show for `COC(=O)Nc1cc(C)n(-c2ccccc2)n1`?
Dicer processing: 0.02

Results for C=C1SC(=Nc2cccc(OC)c2)N(C(=O)c2ccc(Cl)cc2)C1(C)C ?
Dicer processing: -3.13

Results for Cc1cc2n(n1)C(/C=C\c1ccccc1)Nc1c(C)cccc1-2 (centres undefined) ?
Dicer processing: 6.04*

How did O=C1CSC(=S)N1CCc1ccc(Cl)cc1 do in these assays?
Dicer processing: -1.23

How did CCCc1cnc(N2CCN(S(=O)(=O)c3sc4ccc(Cl)cc4c3C)CC2)nc1 do in these assays?
Dicer processing: -1.06

What do the screens show for `c1nc(N2CCOCC2)c2sccc2n1`?
Dicer processing: 0.95

Results for CN(C)c1ccc(C2CC(=O)c3ccccc3N2)cc1 (centres undefined) ?
Dicer processing: 2.42

What do the screens show for `Cc1csc(-c2ccc(Oc3ccc(Cl)cc3)nc2)n1`?
Dicer processing: -1.6

Results for Nc1ccccc1C(=O)N/N=C/C=C/c1ccccc1 ?
Dicer processing: 0.15

How did Clc1ccc(-c2noc(CSc3nc4ccccc4n4cccc34)n2)cc1 do in these assays?
Dicer processing: -0.24

Results for COc1cc(OC)cc(-c2nc3ccc(Br)cc3c(=O)o2)c1 ?
Dicer processing: 1.57

What do the screens show for `CC(=O)/C(=C\Nc1ccc(O)cc1)c1nnnn1-c1ccccc1`?
Dicer processing: 2.84

How did Cc1nc(N2CCN(c3ccccc3F)CC2)nc2c1C(=O)CCC2 do in these assays?
Dicer processing: -0.32

What do the screens show for `Cc1ccc(N2C(=O)C3CN=NC3(C)C2=O)cc1` (centres undefined)?
Dicer processing: 1.81

What do the screens show for `Cc1cc(Cl)cc2c1C(=O)/C(=C\c1ccccc1O)S2`?
Dicer processing: 5*

Results for O=C(c1ccco1)c1cn(CCOc2ccc(Cl)cc2)c2ccccc12 ?
Dicer processing: -0.39

How did COC(=O)/C=C1\SC(=Nc2ccc(C)c(C)c2)N(c2ccc(C)c(C)c2)C1=O do in these assays?
Dicer processing: -1.82

Results for Cc1cc(Nc2ccccc2C(=O)O)n(-c2c(Cl)cccc2Cl)n1 ?
Dicer processing: -1.54

How did Cc1cc(C)n2c(SCc3ccc(Br)cc3)nnc2n1 do in these assays?
Dicer processing: 1.29

Results for CC(C)(C)NC(=O)CSc1nc2ccccc2[nH]1 ?
Dicer processing: 4.86*

What do the screens show for `CCCc1nc(N)c(C#N)c(-c2ccccc2OC)c1CC`?
Dicer processing: -0.8

How did C\C(=N/N=C(\N=C\N(C)C)SCc1cc(F)cc2c1OCOC2)c1ccc(C)nc1 do in these assays?
Dicer processing: -0.27

Results for Cc1ccc(C2N3CC4(C)CN2CC(C)(C3)C4)cc1 (centres undefined) ?
Dicer processing: 3.03*

What do the screens show for `COc1ccc2c(c1)c(=O)oc1cc(OCC(N)=O)ccc12`?
Dicer processing: 0.74

How did Cc1csc(=Nc2ccccc2)n1-c1ccccc1 do in these assays?
Dicer processing: 1.07

Results for CO/N=C1\CCCc2c(C(=O)N/N=C/C(C)(C)C)sc(SC)c21 ?
Dicer processing: 1.48

How did O=S(=O)(c1ccc(Cl)cc1)n1ccc(-c2cnc3cc(Cl)c(Cl)cc3n2)c1 do in these assays?
Dicer processing: 0.05

Results for CN1CCN(C(=O)c2cc3n(n2)C(C(F)(F)F)CC(c2ccccc2)N3)CC1 (centres undefined) ?
Dicer processing: 3.18*

How did COC(=O)CN(C#N)c1nc(C)cc(OC)n1 do in these assays?
Dicer processing: -0.77

How did COc1ccccc1-c1coc2cc(OCC(=O)OC3CCCCC3)ccc2c1=O do in these assays?
Dicer processing: -1.1

Results for COc1ccc(-c2noc(COc3cccc(C)c3C)n2)cc1OC ?
Dicer processing: 0.45

Results for COc1ccc(-c2nc3n(n2)C(c2ccc(Cl)cc2)C2=C(CCCC2=O)N3)cc1 (centres undefined) ?
Dicer processing: 0.44

How did COc1cc(C2C(C(=O)OC3CCCCC3)=C(C)NC3=C2C(=O)CCC3)cc(Br)c1O (centres undefined) do in these assays?
Dicer processing: -0.33

Results for COc1ccc(S(=O)(=O)Nc2c(C)cc(O)cc2C)cc1 ?
Dicer processing: 5.2*

How did CCCCCCNCc1ccc(C)s1 do in these assays?
Dicer processing: 0.2

Results for CC(C)Sc1nnnn1-c1ccccc1 ?
Dicer processing: 4.91*

Results for COC(=O)c1sccc1N/N=C(\C#N)S(=O)(=O)c1cccs1 ?
Dicer processing: 7.18

What do the screens show for `CC(C)c1ccc2oc(-c3ccc(N)cc3)nc2c1`?
Dicer processing: 2.47

What do the screens show for `CCCCC1(O)CC(c2ccc(OC)cc2)NC(c2ccc(OC)cc2)C1C` (centres undefined)?
Dicer processing: 3.23*

What do the screens show for `Clc1ccc(Cn2c(-c3cncs3)nc3ccccc32)cc1`?
Dicer processing: 1.29

Results for Cc1cc(C)n(C(C)C(=O)Nc2ccccc2Cl)c(=O)n1 (centres undefined) ?
Dicer processing: 2.15

What do the screens show for `COc1ccc(Cl)cc1N1C(=O)C2C(c3ccccc3)OC3(C(=O)c4ccccc4C3=O)C2C1=O` (centres undefined)?
Dicer processing: 4.06*

What do the screens show for `CC1=C(C(=O)OCCc2ccccc2)C(c2ccc(Br)cc2)C2=C(CCCC2=O)N1` (centres undefined)?
Dicer processing: 2.18

What do the screens show for `COc1ccc(/C=C/c2nc3ccccc3n2C)cc1`?
Dicer processing: 1.15

What do the screens show for `CCN1C(=O)C2(/C(=C(/O)c3ccc(C)cc3)C(=O)C(=O)N2CCOC)c2ccccc21` (centres undefined)?
Dicer processing: 2.55

How did O=C(/C=C/c1cccs1)Oc1c(Br)cc(Br)cc1Br do in these assays?
Dicer processing: -1.17

Results for CCOc1cc(C2C(C(=O)OC(C)C)=C(C)NC3=C2C(=O)CC(c2ccccc2)C3)ccc1O (centres undefined) ?
Dicer processing: 10.6*

How did N#C/C(=C\Nc1cc(C(F)(F)F)cc(C(F)(F)F)c1)C(=O)Nc1ccc(F)c(Cl)c1 do in these assays?
Dicer processing: -0.31

How did Cc1ccc(O)c(C2=NN3C(C2)c2cc(Cl)ccc2OC3c2cccnc2)c1 (centres undefined) do in these assays?
Dicer processing: -0.6

What do the screens show for `CCOc1ccc(C2C(C(=O)OC(C)C)=C(C)NC3=C2C(=O)CC(c2ccccc2)C3)cc1OC` (centres undefined)?
Dicer processing: 1.53

How did O=C(CC1(O)C(=O)N(CCc2ccccc2)c2ccc(Br)cc21)c1ccco1 (centres undefined) do in these assays?
Dicer processing: 2.64

Results for COc1ccc2c(c1)C(C)CC(C)(C)N2C(=O)CSc1ncn[nH]1 (centres undefined) ?
Dicer processing: 0.09

What do the screens show for `Cn1c(Sc2cc(C(F)(F)F)nc3cc(C(C)(C)C)nn23)nnc1C(F)(F)F`?
Dicer processing: -4.04

How did CN1/C(=C\c2cc[n+](C)cc2)Sc2ccccc21 do in these assays?
Dicer processing: 1.6

How did NNC(=O)C1CCC(c2ccc(Cl)cc2)CC1 (centres undefined) do in these assays?
Dicer processing: 0.36

Results for O=C(/C=C/c1ccccc1)NC(=S)Nc1cc(C(F)(F)F)cc(C(F)(F)F)c1 ?
Dicer processing: -0.04

How did C=CCN1C(=O)C2(/C(=C(/O)c3ccccc3)C(=O)C(=O)N2CCOC)c2ccccc21 (centres undefined) do in these assays?
Dicer processing: 1.74
